Abeta rescue: compounds reversing amyloid beta toxicity in yeast; yeast expressing A-beta42, growth rescue, OD600, 48 h; response scale: 0% DMSO, 100% iron-clioquinol control; Potency, µM (top dose mostly 46.1 µM), hits mostly activators; hit rate 0.063% among 410,000; note: nearly all actives have a fitted effect of over 55% in size
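Yeast growth medium received pinned compounds, then yeast cells expressing toxic A-beta were added; plates incubated at 30 C for 48 hr. Growth read as absorbance at 600 nm, normalized to DMSO and equimolar FeCl3 plus clioquinol controls.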
Mito fusion act: mitochondrial division inhibition or fusion activation | S. cerevisiae fusion-defective mutant growth rescue, CellTiterGlo 48 h | Potency, µM (highest dose often 46.1 µM), for the others: top-dose growth rescue (activation), most hits filed as activators | hit rate 0.23% among 320,000; note: % of control where 0% means no effect; nearly all actives have a fitted effect of over 45% in size
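S. cerevisiae fusion-defective temperature-sensitive mutants (e.g. fzo1-1, mgm1-5) grown 48 h at 37C in YPEG (ethanol/glycerol non-fermentable) medium with 23 nl compound per well; growth rescue read as CellTiterGlo luminescence.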
TDP-43 yeast inh: TDP-43 toxicity inhibition in yeast | TDP-43 expressing yeast growth rescue, BacTiter-Glo, 24 h | Potency, µM (doses to about 46.1 µM), without a hit: top-dose growth rescue (activation), usual class: activators | hit rate 1.8% among 410,000; note: % of control where 0% means no effect; nearly all actives have a fitted effect of over 50% in size
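Galactose-induced TDP-43 yeast, OD600=0.02, compound pinned; 24 hr, 30 deg C; BacTiter-Glo luminescence for growth. Inhibitors of TDP-43 toxicity read as activators.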
FUS suppressor: FUS proteinopathy suppression in yeast | S. cerevisiae FUS-expressing, growth rescue, OD600, 24 h | Potency, µM (titrated, usually from 76.6 µM), hits mostly activators | hit rate 0.24% among 390,000;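 note: plate controls were DMSO vehicle for no effect and reference control for full effect; nearly all actives have a fitted effect of over 55% in size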
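Yeast FUS proteinopathy model; galactose-induced FUS (2%), starting OD 0.005. Cpds in dilution series, 24hr, 30C, 99% humidity. Abs 600 nm growth. Pos ctrl CP55940 (top 92uM final); neg ctrl DMSO.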
aSyn yeast inh: inhibitors of alpha-synuclein toxicity in yeast; hit rate 0.14% among 370,000; Potency, µM (doses to about 46.1 µM), without a hit: at the highest dose growth rescue (activation), most hits filed as activators; Yeast expressing alpha-synuclein, growth rescue, BacTiter-Glo, 24 h; AID 652106; note: % of control where 0% means no effect; nearly all actives have a fitted effect of over 65% in size
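Galactose-induced alpha-syn yeast (OD600=0.02, raffinose-pregrown) + pinned cpd, 24 hr, 30 deg C; growth by BacTiter-Glo luminescence. Growth restoration scores as activation.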
Starred values were filed as active, the others as inactive; i = inactive; ? = inconclusive; . = not tested or not shown; [ ] = remark or other dose. Shown are actives, neighbours in structure and some others; about 2.2% of the full set was active somewhere. Calls come from the whole dose curve; as a rule, active = well fitted curve in the direction sought with a large enough effect; inconclusive = small, poorly fitted or top-dose-only effect, or another doubt; inactive = no such curve, though single readings can be large; an effect the other way counts as inactive or inconclusive. Potency is the fitted concentration of half-maximal effect.

SMILES | Abeta rescue | Mito fusion act | TDP-43 yeast inh | FUS suppressor | aSyn yeast inh
CC(C)NC(=S)N(C)C1(c2ccccc2Cl)CCCCC1=O (stereo not given) | i | 17.7% | ? | i | 15.7%
O=C(Nc1ccccc1C(=O)Nc1ccc(Cl)cc1)c1cccnc1 | i | 6.8% | 14.1µM* | i | -3.4%
Cc1ccc(SCC(=O)c2cc(C)c(O)c(C)c2)cc1 | i | 15.9% | 17.8µM* | i | -1.3%
C=CCn1cccc(C(=O)Nc2ccc(SC)cc2)c1=O | i | ? | 0.0% | i | 2.9%
Cc1cccc(N2CCN(C(=O)CS(=O)(=O)Cc3nc(-c4ccccc4F)oc3C)CC2C)c1 (stereo not given) | i | 29.3% | 18.9% | 31.6µM* | 9.4%
CC12CCC(=O)C=C1CCC1C2CCC2(C)C(c3csc(N)n3)CCC12 (stereo not given) | i | . | 14.1% | ? | 17.8µM*
COc1ccc(CCC(=O)NCc2ccc3c(c2)CCN3C(=O)c2cccc(C)c2)cc1 | i | . | 25.1µM* | ? | .
Cc1ccc(S(=O)(=O)N(C)C)cc1NC(=S)N(CCC#N)Cc1cccnc1 | i | 7.08µM* | -14.0% | i | -1.4%
Fc1ccc(-c2nc3ccccc3c3nc4ccccc4n23)cc1 | i | ? | 0.2% | i | -12.8%
CCCCOc1ccc(CC(=O)NOC)cc1 | . | . | . | . | 0.9%
O=[N+]([O-])c1ccc(CSc2nnc(-c3cccnc3)o2)cc1 | i | 1.7% | 11.2µM* | i | 0.0%
O=C1c2ccccc2C(c2nnnn2Cc2ccccc2)N1CCOc1ccccc1 (stereo not given) | i | . | 11.2µM* | i | 25.1µM*
COc1ccccc1Nc1nc(Cl)nc(NC(C)(C)C)n1 | i | 5.8% | 22.4µM* | i | 0.0%
CCC(CC)C(=O)Nc1cccc(-c2nc3cccnc3s2)c1 | i | . | -2.0% | i | .
O=C(NC(=S)Nc1ccccn1)c1ccccc1 | i | 35.5µM* | 11.2% | i | 24.2%
COc1cc2c(NC3CCN(C)CC3)nc(N3CCCN(C)CC3)nc2cc1OCCCN1CCOCC1 | . | . | . | . | 6.0%
O=C(COc1ccc(F)cc1)Nc1ccc(Cl)c(-c2nc3ccccc3[nH]2)c1 | i | . | 29.7% | i | .
O=[N+]([O-])c1ccc(/C=C/c2ccnc3ccccc23)c([N+](=O)[O-])c1 | . | . | . | . | 4.8%
Oc1ccc(N=Nc2ccc3c(c2)OCCO3)c2cccnc12 | ? | 0.2% | ? | i | 20µM*
COc1cccc(CN2c3ccc(Br)cc3C(=O)CS2(=O)=O)c1 | i | -4.1% | 15.8µM* | ? | -25.7%
Cc1ccc(Sc2cnccc2C#N)cc1 | i | -22.3% | 12.6µM* | i | -2.6%
Cc1ccccc1C(=O)NC1CCCCN(Cc2cccc(C(F)(F)F)c2)C1=O (stereo not given) | . | . | . | i | .
Cc1nc(NCc2ccc3c(c2)OCO3)c2oc3ccccc3c2n1 | i | 5.7% | 4.0% | i | -14.4%
OC(c1ccccc1)(c1ccccc1)C1CCN(CCCNc2cccc(Br)c2)CC1 | . | . | . | i | .
O=C(NCCO)c1nc2ccccc2s1 | i | -0.8% | -5.7% | i | 0.8%
SMILES | Abeta rescue | Mito fusion act | TDP-43 yeast inh | FUS suppressor | aSyn yeast inh
Cc1ccc(CC(=O)NCc2nc(-c3cccc(C)c3)no2)cc1 | i | . | 17.8µM* | i | .
CSc1cccc(NC(=O)Cn2ncn3c(cc4ccccc43)c2=O)c1 | i | . | 21.4% | i | .
C[C@H](O)[C@@H]1CN2CCc3c([nH]c4c(-c5ccc6c(c5)OCO6)cccc34)[C@@H]2C[C@@H]1N(C)C(=O)c1ccco1 | . | . | . | i | .
CCOc1ccccc1CNC(=O)C1CCN(S(=O)(=O)c2c(C)noc2/C=C/c2ccccc2F)CC1 | i | . | 0.0% | i | .
CCOc1ccc(Cl)cc1-c1cc(C(=O)NCc2ccccc2)[nH]n1 | i | . | ? | ? | 27.1%
O=C(NCc1ccc2c(c1)CCN2C(=O)c1ccccc1)c1cc2ccccc2[nH]1 | i | . | 5.0% | i | .
Cc1cccc(N2CCN(C(=O)CS(=O)(=O)Cc3nc(-c4ccccc4C)oc3C)CC2C)c1 (stereo not given) | i | . | 25.1µM* | ? | .
COC(=O)CC1(c2cccc3ccccc23)C(=O)c2ccccc2C1=O | i | 4.5% | 22.4µM* | i | 6.3%
N#Cc1cc(NCC2CCCO2)c([N+](=O)[O-])cc1C#N (stereo not given) | i | -1.4% | 22.4% | . | -2.6%
COc1ccc(-c2nnc(-c3ccc(N(C)C)cc3)o2)cc1 | i | 2.4% | -4.5% | ? | -21.0%
C=CC[C@@H](CC(=O)N[C@H](CO)Cc1ccccc1)C(=O)N[C@H](COC(=O)[C@@H](CC=C)Cc1ccc(F)cc1)C(C)(C)C | i | . | 16.6% | 15.8µM* | -10.0%
Cc1ccc(C)c2c1cc(C)c1nnc(SCc3ccccn3)n12 | i | -18.7% | 11.2µM* | i | .
COc1cc2nc(NCCc3ccccc3)n3nc(-c4cccnc4)nc3c2cc1OC | i | . | 9.4% | i | .
CC(C)c1nc2scc(-c3ccc(Cl)cc3)c2c(=O)n1N | i | 10.7% | 14.1µM* | i | 14.3%
c1ccc(-c2cnc(-c3ccccc3)nn2)cc1 | i | . | 22.8% | i | -1.2%
CCOC(=O)c1cc(OC(=O)c2ccc(OC)cc2)n(-c2ccccc2)n1 | i | . | 17.8µM* | i | -24.6%
COc1ccc(CC(=O)NCCc2sc(-c3cccc(F)c3)nc2C)cc1 | i | . | 11.2µM* | i | .
Cc1[nH]c2ccccc2c1/C=N/NC(=O)c1cccc([N+](=O)[O-])c1 | i | -5.4% | 0.0% | i | -2.2%
Cc1nc2cc(NCc3nc4ccccc4n3Cc3ccccc3)ccc2n1C | i | -0.2% | -11.3% | . | -7.9%
Fc1ccc(Cn2nnnc2C(c2ccc(Cl)cc2)N2CCSCC2)cc1 (stereo not given) | i | 19.8% | 35.5µM* | i | 9.8%
COc1cccc(CNS(=O)(=O)c2cc3c(cc2Br)CC(C)N3C(C)=O)c1 (stereo not given) | . | . | . | i | .
CCN1CCN(C(=O)/C=C/c2c(F)cccc2Cl)CC1 | i | -1.7% | 12.9% | . | -1.6%
CN(C)c1cc(-c2ccc(C#N)cc2)oc(=O)c1Cl | i | -4.3% | 29.8% | i | -4.7%
CC(=O)Nc1cc(O)c2nonc2c1O | . | . | . | . | -41.5%
COC(=O)C(C)Oc1ccc(-c2nccc(-c3cccs3)n2)cc1 (stereo not given) | i[9.22 µM] | -7.1% | -8.8% | i | -10.1%
C[C@H]1[C@H](NC(=O)c2ccc(Cl)c(C(F)(F)F)c2)CC[C@@]23CCCN2C(=O)CCC[C@@H]13 | . | . | . | i | .
Cc1cccc(N(C)c2nc3ccc(C)cc3n3cnnc23)c1 | i | . | 12.6µM* | i | .
CCN(CC)S(=O)(=O)c1cnccc1N1CCN(c2cccc(Cl)c2)CC1 | i | 12.6µM* | ? | i | 2.0%
COc1ccc(-c2cncnc2-c2ccc(OC)cc2O)cc1 | i | 19.8% | 16.0% | i | -1.5%
